Test results as given in PubChem BioAssay AID687014 (The Scripps Research Institute Molecular Screening Center, 2013).
About 6,800 (1.8%) of roughly 370,000 compounds were called active.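 Rule for the calls: active = activation above a cutoff set at the mean of all screened compounds plus 3 SD (cut at about 10% in these data); inactive = the rest.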 This excerpt belongs to a sample that is enriched for actives.

System: Nuclear hormone receptor DAF-12 (Heterodera glycines), GAL4 fusion
Assay: H. glycines DAF-12 receptor agonists, primary screen, cell-based, luminescence, HEK293, GAL4 fusion, UAS-luciferase (AID 687014);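 note: 0% = DMSO wells and 100% = sodium butyrate wells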
Conditions: HEK293 GAL4-hgDAF12 UAS-luciferase reporter, agonist luminescence; at 6.8 µM; active compounds read high; normalized to butyrate control

Compound | activation
CN1[C@H](Cc2ccccc2)COc2cccc(N3CCSCC3)c2S1(=O)=O | 4.83% (inactive)
CC(C)c1ccc(Nc2nnc(SCC(=O)c3nnc(-c4ccccc4)o3)s2)cc1 | 17.7% (active)
CCOC(=O)[C@]12CCCC=C1N(CCCOC)C(=O)[C@@H]2CC(=O)N1CCOCC1 | 0.45% (inactive)
O=C(Nc1ccccc1)Nc1nc2ccccc2s1 | 26.4% (active)
O=C(O)c1ccc(N=NN2CCOCC2)cc1 | 10.6% (active)
COC(=O)C1=C(C(=O)OC)C2C=C(C(C)C)C1C(=O)C2(C)O (stereo not given) | 2.89% (inactive)
CC(=O)N1C[C@@H](CO)[C@@H](N(C)C(=O)C(C)(C)C)C[C@H]1c1ccccc1Br | 4.28% (inactive)
CCOC(=O)[C@]12CCCCC/C=C\1N(Cc1ccc(OC)cc1)C(=O)[C@H]2CC(=O)NCCCN1CCCC1=O | 3.26% (inactive)
Cc1ccnc(NC(=O)C2CCN(S(=O)(=O)c3c(C)c(C)cc(C)c3C)CC2)c1 | 14.9% (active)
O=C(CCS(=O)(=O)c1ccccc1)Nc1ccc(Cl)c(Cl)c1 | 5% (inactive)
COc1cc(C(=O)Nn2c(O)c(C3=c4ccccc4=NC3=O)sc2=S)ccc1O | 5.04% (inactive)
COCC(=O)N1CCCC(C(=O)c2ccc(C(F)(F)F)cc2)C1 (stereo not given) | -2.29% (inactive)
CCN1CCC(=NNC(=O)c2ccc(C)c([N+](=O)[O-])c2)CC1 | -0.03% (inactive)
CNC(=O)C1CCN(S(=O)(=O)c2c(C)noc2/C=C/c2cccc(C)c2)CC1 | 1.09% (inactive)
Clc1ccc(Nc2ccc3ccccc3n2)cc1 | 19.3% (active)
COc1ccc2nc3n(c(=O)c2c1)-c1ccc(Cl)cc1C(=O)NC3Cc1ccccc1 (stereo not given) | -2.62% (inactive)
C[C@@H]1CN([C@H](C)CO)S(=O)(=O)c2ccc(C#C[C@@H](C)O)cc2O[C@@H]1CN(C)Cc1ccc(-c2ccccc2)cc1 | 2.28% (inactive)
Cc1cc(NS(=O)(=O)c2ccc(NC(=O)CSc3nnc(SCc4ccc(F)cc4)s3)cc2)nc(C)n1 | 1.18% (inactive)
CN(C)C(=O)c1ccc(NC(=O)COC(=O)c2cc3c(s2)CCCCC3)cc1 | 2.42% (inactive)
S=c1[nH]nc(/C=C/c2ccccc2)o1 | 4.59% (inactive)
O=C(Nc1ccc(Cl)c(Cl)c1)c1ccccc1NC(=O)C1CC=CCC1C(=O)O (stereo not given) | 15.7% (active)
Cc1ccccc1Nc1nc(N)nc(CN2CCN(c3ccccn3)CC2)n1 | -1.77% (inactive)
CCc1ccccc1NC(=O)CSc1nnc(-c2cccs2)o1 | 2.52% (inactive)

Compound | activation
CC(C)CC(=O)N1CCC(O)(CS(=O)(=O)Cc2ccccc2)CC1 | -2.29% (inactive)
Cc1cccc(NC(=O)c2cc3c(C)nn(-c4ccccc4)c3s2)c1 | 3.47% (inactive)
CC(c1c[nH]c2ccccc12)c1c(-c2ccccc2)n(C)c2ccccc12 (stereo not given) | 0.36% (inactive)
NN=C(NN=Cc1ccccc1)c1ccccc1 | 10.3% (inactive)
CC1CCN(C(=O)COC(=O)c2cc(=O)[nH]c3ccccc23)CC1 | 12.3% (active)
CCC1([N+](=O)[O-])COC(c2ccc(C(C)C)cc2)OC1 (stereo not given) | 12.9% (active)
COc1ccc(-c2c(NC(=O)c3ccco3)oc3ccc(Cl)cc3c2=O)cc1 | 0.05% (inactive)
Cn1c(=NC(=O)C2CC2)sc2cc(F)cc(F)c21 | 14% (active)
COc1ccc(-n2c(SCC(=O)Nc3ccc4c(c3)OCCO4)nnc2-c2ccc(Cl)cc2)cc1 | -1.31% (inactive)
CCC(=O)Nc1sc(C(=O)Nc2ccccc2)c(C)c1C(=O)OC | 13.4% (active)
CCOC(=O)c1cc(C(C)C)sc1NC(=O)COC(=O)c1nccnc1N | 0.71% (inactive)
CC1CCN(Cc2nc(-c3ccc(Cl)cc3)no2)CC1 | 0.37% (inactive)
CC1(C)OC(=O)C2=C(CC(CCc3ccccc3)OC2c2ccc(Cl)cc2)O1 (stereo not given) | 3.41% (inactive)
COC(=O)C1=C(C)NC(=S)NC1c1ccc(OC)cc1 (stereo not given) | 0.66% (inactive)
COC(=O)c1ccc(-c2noc(CN(Cc3ccccn3)CC3CCCO3)n2)cc1 (stereo not given) | 1.07% (inactive)
COC(=O)C[C@@H]1CC[C@H]2[C@@H](COc3ccc(NS(=O)(=O)CC(F)(F)F)cc3C(=O)N2C)O1 | -0.04% (inactive)
COc1ccc(CNS(=O)(=O)c2cc(Br)ccc2Br)cc1 | 1.03% (inactive)
COc1ccc(C(=O)CSc2nnc(-c3cnccn3)n2-c2ccc(C)cc2)cc1 | -1.45% (inactive)
CCCN(CCC)C(=O)C1c2ccccc2Oc2ccccc21 | -0.5% (inactive)
O=C(Nc1ncccc1O)c1ccc(C(=O)c2ccccc2)cc1 | 85% (active)
O=C(CN(C(=O)c1csnn1)c1cccc(Cl)c1)NC1CCCC1 | -1.27% (inactive)
O=C(NCCCn1ccnc1)c1cc(Br)c(Br)s1 | 1.27% (inactive)
CC(C)(C)NS(=O)(=O)c1ccc(NC(=O)C2CCCO2)cc1 (stereo not given) | -2.61% (inactive)

Compound | activation
C=CCN(Cc1ccc2c(c1)OCO2)C(C#CC1CC1)C(C)(C)C (stereo not given) | 0.18% (inactive)
COc1ccc(C(=O)Nc2nncs2)c(OC)c1 | 10.4% (active)
O=C(Nc1ccccc1F)c1ccc(S(=O)(=O)N2CCCCCC2)cc1 | 4.61% (inactive)
COc1ccc(NC(=O)N2CCC(Cc3ccccc3)CC2)cc1 | 1.2% (inactive)
COc1ccc(CNC(=O)COc2ccccc2C(=O)c2cnn(-c3ccccc3)c2)cc1OC | 13.4% (active)
CN(C(=O)c1cc2c(=O)n3ccccc3nc2s1)C1CCCCC1 | 13% (active)
CCCC[C@H](C(=O)N(CC)c1ccccc1)[C@@H](O)c1ccc2ccccc2c1 | -1.89% (inactive)
CC(=O)c1cccc(NC(=O)[C@@H](NC(N)=O)C(C)C)c1 | -2.72% (inactive)
CN(CC(=O)Nc1ccc(Cl)cc1)C(=O)c1ccc(COc2ccccc2)cc1 | 0.13% (inactive)
O=C(CSCc1ccccc1)N1CCc2ccccc21 | 17.5% (active)
Cc1cccc(OCC(=O)OCC(=O)Nc2ccc(Cl)cn2)c1 | 0.27% (inactive)
COc1ccc(-n2c(SCC(=O)Nc3ccc4cn[nH]c4c3)nnc2-c2cccnc2)cc1 | -0.21% (inactive)
CCOC(=O)Cn1c2c(n(-c3ccc(F)cc3)c1=O)C=C(c1ccccc1)[C@@H](C)C(C(=O)N(C)C1CCCCC1)=C2 | -2.75% (inactive)
O=C1NC[C@H](CCCCN2C[C@H](Cc3ccc(O)cc3)N(CCc3ccccc3)C(=O)C2=O)N(CCc2ccccc2)C1=O | -1.46% (inactive)
COc1ccc(-n2c(SCC(=O)Nc3ccc(C)c(Cl)c3)nc3ccccc3c2=O)cc1 | -4.03% (inactive)
Cc1nc2cc(NCc3cccs3)ccc2n1C | 8.48% (inactive)
C=CCN1C(=O)[C@@H](CC(=O)NCCCOCCCC)[C@]2(C(=O)OCC)CCCCC/C=C/12 | -2.8% (inactive)
COc1ccc(NC(=O)c2ccc(OC)cc2)cc1 | 14.9% (active)
NS(=O)(=O)c1cc(C(=O)NCCOc2ccccc2)c(Cl)cc1Cl | -5.7% (inactive)
O=C(NCCC1=CCCCC1)C1CCN(S(=O)(=O)c2ccc(Cl)s2)CC1 | -1.78% (inactive)
CC(C)C(=O)Nc1cccc(NC(=O)c2ccc([N+](=O)[O-])cc2Cl)c1 | -0.06% (inactive)
CCOc1ccc(/C=N\NC(=O)c2c(C)nc3cc(C)ccn23)cc1 | -0.25% (inactive)
CCOC(=O)c1nnn(CC(=O)Nc2cccc(F)c2)c1C(=O)OCC | -0.57% (inactive)

Compound | activation
CCc1c(C)nc2cc(C)[nH]n2c1=O | -1.41% (inactive)
O=C(CCCOc1ccccc1)NNC(=O)c1ccc(Cl)cc1 | -0.32% (inactive)
O=C(O)c1n[nH]nc1-c1ccccc1 | -0.69% (inactive)
O=S1(=O)c2ccc(N3CCN(Cc4ccccc4F)CC3)cc2Oc2ccccc2CN1Cc1cn(Cc2ccc(Cl)cc2)nn1 | 0.48% (inactive)
Cc1nc2nc(SCC(=O)Nc3cccc(F)c3)[nH]c2cc1Br | 0.38% (inactive)
CCn1c(=O)n2n(c1=O)[C@@]1(C=C3CCCC[C@H]32)N=C(NC(=O)c2ccccc2)N(Cc2ccccc2)[C@H]1Cc1ccccc1 | -2.77% (inactive)
COc1ccc(C(C)(O)c2nc(-c3cc(F)cc(F)c3)cs2)cc1 (stereo not given) | -1.7% (inactive)
Cc1ccn(-c2cccc(-n3ccc(C)n3)n2)n1 | 18.1% (active)
O=C1C2C3C=CC(C4CC34)C2C(=O)N1/N=C/c1ccc(-c2ccccc2[N+](=O)[O-])o1 (stereo not given) | -3.65% (inactive)
COc1ccc(-c2csc3nc(-c4ccccc4F)oc(=O)c23)cc1OC | -0.2% (inactive)
COc1ccc(SSc2ccc(OC)cc2C(=O)O)c(C(=O)O)c1 | -1.26% (inactive)
NC(=O)c1ccccc1N=Cc1ccc2ccccc2c1 | 14.3% (active)
O=C(OCc1cc(=O)n2ccsc2n1)C1(c2ccc(Cl)cc2)CC1 | -1.52% (inactive)
CN(CCc1ccccc1)c1ccc([N+](=O)[O-])cn1 | 2.43% (inactive)
Cc1ccc(-c2nc3ccccc3[nH]c2=O)cc1 | 10.9% (active)
COc1cccc(C(=O)Nc2ccc3nc4n(c(=O)c3c2)CCCCC4)c1 | 4.15% (inactive)
COC(=O)[C@H](C(C)C)N(CCc1cn(Cc2ccccc2)nn1)S(=O)(=O)c1ccc(F)cc1Br | -2.66% (inactive)
CCC(NC(=O)C1C2C=CC3(CN(Cc4ccccc4)C(=O)C13)O2)c1ccccc1 (stereo not given) | -3.86% (inactive)
Nc1[nH]c(C(=O)c2ccccc2)c(-c2ccncc2)c1C(=O)NCc1cccc2ccccc12 | -0.47% (inactive)
O=c1c2cc([N+](=O)[O-])ccc2nc2n1CCC2 | -2.97% (inactive)
Cc1ccc(N(CC(=O)Nc2cc(C)cc(C)c2)S(=O)(=O)c2cccc3nonc23)cc1 | 1% (inactive)
